Compound activity as filed in PubChem BioAssay.
Pf growth 96h – P. falciparum growth inhibition at 96 hour, primary screen for plastid delayed-death inhibitors; P. falciparum luciferase reporter growth, 96 h; Potency, µM (doses to about 28.7 µM), usual class: inhibitors; actives 6.9% (n = 320,000); AID 504834
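Compounds incubated with erythrocytes infected by luciferase-expressing P. falciparum (2% hematocrit, 0.05% parasitemia final) for 96 hours, 37 C in 5% CO2. Growth inhibition scored as decreased luciferase luminescence.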
SARS PLpro yeast – SARS-CoV PLP inhibition in yeast; actives 0.19% (n = 330,000); S. cerevisiae expressing SARS-CoV PLpro, growth rescue; AID 485353; Potency, µM (doses to about 32.9 µM), actives largely listed as activators; calls by dose curve; note: nearly all actives have a fitted effect of over 55% in size
AmpC inh no detg – inhibitors of E. coli AmpC beta-lactamase without detergent; AmpC nitrocefin hydrolysis, absorbance 480 nm, 0.0001% Triton; P00811; Potency, µM (doses to about 57.1 µM), actives largely listed as inhibitors; actives 0.52% (n = 330,000); AID 485341; note: nearly all actives have a fitted effect of over 20% in size
Target sequence (P00811 whole entry, looked up): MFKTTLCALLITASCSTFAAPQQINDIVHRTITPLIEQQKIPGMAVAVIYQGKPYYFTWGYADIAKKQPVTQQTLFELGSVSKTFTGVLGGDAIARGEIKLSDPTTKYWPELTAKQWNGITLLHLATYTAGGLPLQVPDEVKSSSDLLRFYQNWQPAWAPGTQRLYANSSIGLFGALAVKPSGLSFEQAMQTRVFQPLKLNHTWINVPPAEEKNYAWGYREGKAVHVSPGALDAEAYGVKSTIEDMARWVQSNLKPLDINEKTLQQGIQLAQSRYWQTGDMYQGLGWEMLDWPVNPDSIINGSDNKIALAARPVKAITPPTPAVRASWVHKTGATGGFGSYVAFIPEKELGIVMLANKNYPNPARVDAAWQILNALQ
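20 mM phosphate pH 7.0 + 0.01% (detergent screen) or 0.0001% Triton X-100; 5.3 nM AmpC reagent; cpd preinc 15 min RT; nitrocefin (800 uM stock) to start; A480 q20 s × 4 min; Activity was normalised to no-enzyme and no-compound control wells.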
Sm TGR block – blocks Schistosoma mansoni thioredoxin glutathione reductase | purified TGR, DTNB reduction, TNB absorbance 405 nm | Potency, µM (doses to about 114 µM), usual class: inhibitors | actives 3% (n = 360,000); note: nearly all actives have a fitted effect of over 60% in size
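TGR 20 nM + NADPH 100 uM (dispensed conc.), cpd preinc 15 min RT; start with NADPH (500 uM addition) then DTNB (15 mM addition). Kinetic TNB absorbance, 405 nm filter. Four-parameter Hill fit across titration.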
AmpC inh detg – blocks E. coli AmpC beta-lactamase in detergent assay; P00811; AmpC hydrolysis of nitrocefin, absorbance 480 nm, 0.01% Triton; Potency, µM (titrated, usually from 114 µM), usual class: inhibitors; actives 0.041% (n = 370,000); AID 485294; note: nearly all actives have a fitted effect of over 25% in size
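AmpC (5.3 nM in the dispensed reagent) in 20 mM phosphate pH 7.0 with 0.01% (detergent screen) or 0.0001% Triton X-100 was preincubated with compounds for 15 min at room temperature. Nitrocefin was then added from an 800 uM solution, and hydrolysis was followed at 480 nm.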
Pf growth 48h – inhibits P. falciparum growth in the first generation, 48 h; P. falciparum luciferase growth in erythrocytes, 48 h; Potency, µM (top dose mostly 28.7 µM), hits mostly inhibitors; actives 5.9% (n = 310,000); AID 504832
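First compound was added to culture medium, then infected red cells at 0.1% parasitemia and 2% hematocrit (final). After incubation at 37 C under 5% CO2, luciferase detection reagent was dispensed and light output recorded.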
Large screens that a line does not name were inactive. Shown are actives, neighbours in structure and some others; about 12% of the full set was active somewhere. Unless noted, calls come from the whole dose curve; as a rule, active = well fitted curve in the direction sought with a large enough effect; inconclusive = small, poorly fitted or top-dose-only effect, or another doubt; inactive = no such curve, though single readings can be large; an effect the other way counts as inactive or inconclusive.

CCOC(=O)CSc1nc2ccccc2n1CC(=O)N(C(C)C)C(C)C	Pf growth 96h inconclusive
CCc1cccc(NC(=O)C2CCC(CNS(=O)(=O)c3ccc(Br)s3)CC2)c1 (configuration not stated)	none (no result: Pf growth 96h, SARS PLpro yeast, AmpC inh no detg, Pf growth 48h)
Cc1ccc(Nc2ccc(C(=O)O)cc2[N+](=O)[O-])cc1	Pf growth 96h 9.3µM (no result: Pf growth 48h)
COc1cc(-c2cc(OC)c3c(C)oc(C)c3c(=O)c2)ccc1OC(=O)c1ccccc1C	none (no result: Pf growth 96h, SARS PLpro yeast, AmpC inh no detg, Pf growth 48h)
O=C(NC(=S)NCc1ccccc1)c1ccc2c(c1)OCO2	SARS PLpro yeast inconclusive, Sm TGR block 40µM, AmpC inh detg inconclusive
CCOC(=O)c1cc(S(=O)(=O)N2CCN(c3ccc(OC)cc3)CC2)[nH]n1	none (no result: Pf growth 96h, SARS PLpro yeast, AmpC inh no detg, Pf growth 48h)
CCOC(=O)Cn1c(=O)n(-c2ccccc2OC)c2nc(-c3ccc(C(C)C)cc3)nc(C(N)=O)c21	none (no result: Pf growth 96h, SARS PLpro yeast, AmpC inh no detg, Pf growth 48h)
Cc1cccnc1Sc1c([N+](=O)[O-])ncn1C	none
Cc1oc2ccc(O)c(CN3CCOCC3)c2c1C(C)O (configuration not stated)	none
COc1ccc(/C=C/C(=O)NCc2cccnc2)cc1	Pf growth 96h inconclusive
COc1cccc(CC2(CO)CCCN(Cc3ccc4c(c3)OCCO4)C2)c1 (configuration not stated)	Pf growth 96h 10µM
CCOC(=O)CN1C(=O)CC(c2ccc([N+](=O)[O-])cc2)C1=O (configuration not stated)	Pf growth 96h 7.38µM, AmpC inh detg inconclusive
COc1ccc(C)cc1N/C(N)=N/c1nc(C)cc(C)n1	Pf growth 96h inconclusive, Pf growth 48h 11.7µM
CC1(C)CC(=O)c2c(O)cc(OCC(=O)Nc3ccc(CCO)cc3)cc2O1	Pf growth 96h inconclusive, AmpC inh detg inconclusive
Cc1cccn2c(=O)c3cc(C#N)c(=NC(=O)c4cccs4)n(CCCOC(C)C)c3nc12	Pf growth 96h 1.9µM, Pf growth 48h 1.7µM
O=C(CSCc1ccc([N+](=O)[O-])cc1)Nc1ccccc1C(=O)O	Pf growth 96h 9.3µM
COc1ccc(CNC(=O)CN2C(=O)CCCc3ccccc32)cc1	none (no result: Pf growth 96h, SARS PLpro yeast, AmpC inh no detg, Pf growth 48h)
CC(=O)Nc1ccc(N(C(=O)Cn2nnc3ccccc32)C(C(=O)NCc2ccccc2)c2ccc(C)cc2)cc1 (configuration not stated)	none (no result: Pf growth 96h, SARS PLpro yeast, AmpC inh no detg, Pf growth 48h)
CN(Cc1ccccc1)CC(O)COc1ccc(CNCc2cccnc2)cc1 (configuration not stated)	Pf growth 96h 8.3µM, AmpC inh detg inconclusive, Pf growth 48h 9.3µM
CC(NC(=O)CSc1nnc(-c2cc3cc(Cl)ccc3o2)n1C)c1ccccc1 (configuration not stated)	Pf growth 96h 4.65µM, Pf growth 48h inconclusive
O=C(CN1CCCCC1)Nc1ccccc1Oc1ccccc1	Pf growth 96h inconclusive, Pf growth 48h inconclusive
CCCCCCCNC(=O)C1(CC2CC(c3cccc(Br)c3)=NO2)CCNCC1 (configuration not stated)	Pf growth 96h 11.7µM, Sm TGR block 25.1µM, AmpC inh detg inconclusive, Pf growth 48h inconclusive
CC1(C)Cc2c(ccc3ccccc23)/C(=C/C#N)N1	Sm TGR block 45µM
Cc1ccc2onc(CC(=O)N3CCN(c4cccc(Cl)c4)CC3)c2c1	none (no result: Pf growth 96h, SARS PLpro yeast, AmpC inh no detg, Pf growth 48h)
COc1ccc([N+](=O)[O-])cc1NCc1cccnc1	none
N#CCSc1ccccc1NC(=O)COC(=O)Cc1c[nH]c2ccccc12	Pf growth 96h 6.57µM, AmpC inh detg inconclusive, Pf growth 48h 10.4µM
COc1ccc(C2c3ccc4ccccc4c3Oc3ncn(Cc4ccco4)c(=N)c32)cc1OC (configuration not stated)	Pf growth 96h inconclusive, Pf growth 48h 13µM
Cc1cc(N2C(=O)C=CC2=O)c([N+](=O)[O-])cc1C	Pf growth 96h inconclusive, Sm TGR block 0.71µM
COc1ccc(OCc2cc(C(=O)N(C)Cc3cc(C4CC4)n[nH]3)no2)c(Cl)c1	Sm TGR block inconclusive, Pf growth 48h 9.3µM
CCCOc1ccc(C2C(=O)N(C3CCCCCC3)CC(=O)N2Cc2ccccc2OC)cc1OC (configuration not stated)	none (no result: Pf growth 96h, SARS PLpro yeast, AmpC inh no detg, Pf growth 48h)
O=C1Nc2cccnc2N(C(=O)CCl)c2ccccc21	Pf growth 96h inconclusive, Sm TGR block inconclusive
CCn1c(SCC(=O)N2c3ccccc3Sc3ccccc32)nnc1-c1ccco1	Sm TGR block 14.1µM, AmpC inh detg inconclusive, Pf growth 48h inconclusive
CCOC(=O)N1CCC(NC(=O)CCS(=O)(=O)c2ccc3c(c2)CCN3C(=O)CC)CC1	none
COc1ccc(CN2CCCC(CO)(Cc3ccc(F)cc3)C2)c(OC)c1OC (configuration not stated)	Pf growth 96h 12µM, AmpC inh detg inconclusive
CCOC(=O)C1=C(NC(=O)c2ccc(Br)o2)Nc2ccccc2N=C1	Pf growth 96h 1.85µM, Pf growth 48h 1.65µM
COc1ccccc1OCC(=O)N1CCCC(Nc2ccc(F)c(F)c2)C1 (configuration not stated)	none
Cc1ccc(C(=O)Nc2nnc(S(=O)(=O)N(C)Cc3ccco3)s2)cc1	none (no result: Pf growth 96h, SARS PLpro yeast, AmpC inh no detg, Pf growth 48h)
O=C(O)c1cccc(NC(=O)c2cc(NC(=O)c3ccccc3)cc(NC(=O)c3ccccc3)c2)c1	Pf growth 96h 8.3µM
Cc1ccc(C)c(OCC(O)CN2CCc3ccccc3C2)c1C (configuration not stated)	Pf growth 96h 12µM, Pf growth 48h 9.3µM
O=C(CSCc1ccc(Cl)cc1)Nc1cc([N+](=O)[O-])ccc1O	Pf growth 48h inconclusive (no result: Sm TGR block)
NC(=O)c1ccsc1NC(=O)COC(=O)Cc1cccc2ccccc12	none (no result: Pf growth 48h)
CC1CCCC(C)N1C(=O)COC(=O)c1n[nH]c(=O)c2ccccc12 (configuration not stated)	none
CCc1cccc(C)c1NC(=S)NCc1ccc2c(c1)cc(C)n2C	Pf growth 96h 6.6µM, AmpC inh detg inconclusive, Pf growth 48h inconclusive
O=C(NNC(=O)c1ccccc1F)c1ccc(NS(=O)(=O)c2ccc(F)cc2)cc1	AmpC inh detg inconclusive
C=CCc1ccccc1OCC(O)Cn1ccnc1C (configuration not stated)	Pf growth 96h 1.5µM
O=C(C1=C(c2ccccc2)C(=O)c2ccccc2C1=O)c1ccccc1	AmpC inh detg inconclusive, Pf growth 48h 1.47µM
O=C(O)c1cn(-c2ccccc2)nc1-c1cccnc1	none (no result: Pf growth 96h, Pf growth 48h)
